# CYP2C19 inh: human CYP2C19 inhibition; P33261; CYP2C19 Supersomes, luciferin-H EGE luminescence, 30 min; inhibition, % at 5 µM; actives 21% (n = 96,000);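 active means CYP2C19 inhibition above a set limit at 5 µM in the primary screen, cut at about 50% in these data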
# PostGolgi ctrl: growth of the yeast control strain, post-Golgi counter-screen; actives 5% (n = 98,000); AID 738; inhibition, % at 10 µM; efflux-deficient yeast background strain, growth absorbance A615, 16 h
# CYP2C9 activ: CYP2C9 (human) activation; recombinant CYP2C9, luciferin-H conversion, luminescence; active compounds read high; factor 1 = untreated enzyme, 0 = blocked; activation factor at 5 µM; actives 1.4% (n = 96,000);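 active means activation factor of 2 or more for CYP2C9 at a 5 µM dose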
# Target sequence (P11712 whole entry, looked up): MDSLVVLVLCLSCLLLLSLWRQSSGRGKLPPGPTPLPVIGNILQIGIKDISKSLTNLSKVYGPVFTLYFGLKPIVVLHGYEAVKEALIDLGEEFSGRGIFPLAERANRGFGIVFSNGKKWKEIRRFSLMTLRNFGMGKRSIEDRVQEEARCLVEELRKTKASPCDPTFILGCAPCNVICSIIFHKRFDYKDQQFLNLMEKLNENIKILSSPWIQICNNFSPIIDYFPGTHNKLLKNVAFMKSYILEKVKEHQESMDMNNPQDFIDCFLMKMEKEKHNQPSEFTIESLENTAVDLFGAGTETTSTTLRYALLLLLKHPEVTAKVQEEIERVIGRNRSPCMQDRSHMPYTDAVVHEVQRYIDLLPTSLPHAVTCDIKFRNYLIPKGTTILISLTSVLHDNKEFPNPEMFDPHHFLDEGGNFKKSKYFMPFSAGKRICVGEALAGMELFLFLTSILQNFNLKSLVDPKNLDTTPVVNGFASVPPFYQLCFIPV
# PostGolgi yeast: growth inhibition of a yeast mutant, post-Golgi transport screen. inhibition, % at 10 µM. post-Golgi transport phenotypic cell assay. AID 739. actives 0.9% (n = 98,000);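 further: yeast cells grown in 1536-well plates; yeast grown about 18 h at 30C before absorbance read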
# CYP2C19 act: cytochrome P450 2C19 (human) activation. P33261. AID 1025. recombinant CYP2C19, luciferin-H EGE luminescence; active compounds read high; 0 = fully inhibited enzyme, 1 = untreated enzyme. activation factor at 5 µM. 96,000 tested, under 10 active;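 active means activation factor of at least 2 at 5 µM in the primary screen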
# CYP2C9 inh: inhibitors of human CYP2C9; P11712; CYP2C9 Supersomes, luciferin-H conversion, luminescence; inhibition, % at 5 µM; actives 20% (n = 96,000); AID 777;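 active means blocking of liver enzyme CYP2C9 beyond about 50% at 5 µM, limit read from the data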
# Numbers stand for hits; - = inactive; . = no result shown. Shown are actives, neighbours in structure and some others; about 32% of the full set was active somewhere. Unless noted, no stated cut-off is given here; in the data, active means inhibition above about 30%; inactive means the rest.
SMILES,CYP2C19 inh,PostGolgi ctrl,CYP2C9 activ,PostGolgi yeast,CYP2C19 act,CYP2C9 inh
CCn1c(SCC(=O)c2ccc(OC)cc2)nnc1C1CC1,55,-,-,-,-,-
CCSc1nnc(-c2cccs2)o1,-,-,-,-,-,-
COc1ccc(NC(=O)NC2(C(=O)N3CCCCCC3)CCCCC2)cc1,-,-,-,-,-,60
COc1ccc(Oc2ccc3c(C(F)(F)F)cc(C(F)(F)F)nc3n2)cc1,-,-,-,-,-,-
Cc1ccccc1OCCCN1CCCC1,-,-,-,-,-,-
CCn1c(SCCOc2ccc(OC)cc2)nnc1C(CO)NC(=O)c1ccc(OC)cc1 (stereo not drawn),63.6,-,-,-,-,88.4
CSCCC(NS(=O)(=O)c1ccc2c(c1)oc(=O)n2C)C(=O)NC1CCCCC1 (stereo not drawn),71.6,-,-,-,-,-
COc1cc(C(=O)Oc2ccccc2N)cc(OC)c1OC,-,-,-,-,-,67.7
O=C(Nc1ccccc1)OC1C2CCC1C(N1CCCCC1)CC2 (stereo not drawn),-,-,-,-,-,-
Nn1c(SCC(=O)Nc2ccc(S(=O)(=O)N3CCCC3)cc2)nnc1C(F)(F)F,-,-,-,-,-,-
COC(=O)c1ccc(CC(=O)c2ccc(O)cc2O)o1,-,-,-,-,-,52
CCCN(CCC)S(=O)(=O)c1ccc(NC(=O)Cc2cccs2)cc1,50.0,-,-,-,-,84.2
CCCNc1nc2c(c(=O)[nH]c(=O)n2C)n1CCc1ccccc1,-,-,-,-,-,-
O=C1CCC(C(=O)Nc2cccc3ccccc23)N1 (stereo not drawn),-,-,-,-,-,-
CCOC(=O)C1=C(C)NC(C)=C(C(=O)OCC)C1c1ccc(OC)cc1,70,-,-,-,-,88
COc1ccc(NCc2n[nH]c(=O)c3ccccc23)cc1,-,32,-,-,-,-
COc1cc(-c2nnc(CSc3nnc4nc(C)cc(C)n34)o2)cc(OC)c1OC,-,-,-,-,-,-
COc1cc(-c2nnc(SCC(=O)/C(C#N)=C(\C)N)o2)cc(OC)c1OC,-,-,-,-,-,-
O=C(Cn1nc(-c2ccccc2)c2ccccc2c1=O)NCCN1CCOCC1,-,-,-,-,-,-
Cc1ccnc(NC(=O)CCC(=O)N(CC(=O)NC2CCCCC2)CC2CCCO2)c1 (stereo not drawn),-,-,-,-,-,-
CC(C)N(CCNS(=O)(=O)c1ccc(Cl)cc1)C(C)C,-,-,-,-,-,53.8
O=C(Nc1nc(-c2ccccc2)cs1)c1cccc(S(=O)(=O)N2CCN(Cc3ccccc3)CC2)c1,53,-,-,-,-,90
C=C(C)CSc1nc2ncc(Cl)cc2[nH]1,-,-,-,-,-,-
CC(=O)NC(Cc1ccccc1F)C(=O)NC1CCN(C(=O)c2cnccn2)CC1 (stereo not drawn),-,-,-,-,-,-
Cc1cccc(-n2c(C)n[nH]c2=S)c1C,-,-,-,-,-,-
SMILES,CYP2C19 inh,PostGolgi ctrl,CYP2C9 activ,PostGolgi yeast,CYP2C19 act,CYP2C9 inh
COC(=O)c1ccc(Oc2c(C)oc3c(CN4CCN(C)CC4)c(O)ccc3c2=O)cc1,-,-,-,-,-,-
CC(=O)N1CCN(c2ccc(NC(=O)c3ccccc3Br)cc2Cl)CC1,.,-,.,-,.,.
Cc1ccc(C(=O)COC(=O)CCC(=O)Nc2cc(Cl)ccc2Cl)cc1[N+](=O)[O-],-,-,-,-,-,-
COc1ccc(CN2CCCC2C(=O)Nc2ccc(OC)c(OC)c2)cc1OC (stereo not drawn),54,-,-,-,-,-
O=C(Cc1c(F)cccc1Cl)Nc1ccncc1,82,-,-,37,-,71
CN1C(=O)c2ccccc2C(C(=O)NCC2CCCO2)C1c1c[nH]c2ccccc12 (stereo not drawn),-,-,-,-,-,-
COc1c(C)cccc1C(=O)Nc1ccc(N2CCN(S(C)(=O)=O)CC2)cc1,-,-,-,-,-,-
CCS(=O)(=O)N1CCCC(C(=O)NCCCN2CCCC2=O)C1 (stereo not drawn),-,-,-,-,-,-
COC(=O)C1CCN(C(=O)COC(=O)CC(NC(N)=O)c2ccc(Cl)cc2)CC1 (stereo not drawn),-,-,-,-,-,-
O=C(COC(=O)Cc1ccc(S(=O)(=O)N2CCCCC2)s1)Nc1ccc2c(c1)OCO2,66.1,36.3,-,-,-,97.9
CS(=O)c1ccccc1COC(=O)Nc1ccc(Cl)cc1 (stereo not drawn),95,-,-,-,-,-
Cc1nc2scc(-c3cccs3)c2c(=O)n1-n1cccc1,53,-,-,-,-,58
O=C(CCc1ccc(S(=O)(=O)NCc2ccccc2)cc1)N1CCN(Cc2ccc3c(c2)OCO3)CC1,-,-,-,-,-,65
CC(=O)Nc1sc2c(c1C(=O)N1CCOCC1)CCCCC2,-,-,-,-,-,-
CCOC(=O)c1[nH]c(C)c(C(=O)Nc2ccccc2C)c1C,55.7,-,-,-,-,-
Cc1ccsc1/C=C/c1ccc2cccc(O)c2n1,56.8,-,-,-,-,72.6
Cc1ccc(OCC(=O)Nn2c(C)nc3ccccc3c2=O)c(C(C)C)c1,-,-,-,-,-,97.6
COCCn1c(SC)nnc1-c1c[nH]c2ccccc12,52,-,-,-,-,-
Cn1c(CCNC(=O)c2ccco2)nc2cc(NS(=O)(=O)c3ccccc3)ccc21,-,-,-,-,-,56
CC(=O)Cc1nsc(NC(=O)c2cc(-c3ccccc3Cl)oc2C)n1,-,-,-,-,-,-
Nc1cc(=O)[nH]c(SCCNS(=O)(=O)c2ccccc2)n1,-,-,-,-,-,-
Cc1ccc(C(=O)CSc2n[nH]c(C)n2)cc1,52,-,-,-,-,-
COCCn1nnnc1C(c1ccc(C(F)(F)F)cc1)N1CCOCC1 (stereo not drawn),-,-,-,-,-,-
COc1cccc(C(=O)N2CCN(c3ncccn3)CC2)c1,70.3,-,-,-,-,-
CC1Cc2ccccc2N1S(=O)(=O)c1cccc(C(=O)OCC(=O)NC2CCS(=O)(=O)C2)c1 (stereo not drawn),60,-,-,-,-,63
SMILES,CYP2C19 inh,PostGolgi ctrl,CYP2C9 activ,PostGolgi yeast,CYP2C19 act,CYP2C9 inh
COC(=O)CSc1nc2ncccc2[nH]1,-,35,-,-,-,-
Cc1cc(C)c2[nH]c(=O)c(CN(CC3CCCO3)S(=O)(=O)c3ccc4c(c3)OCCO4)cc2c1 (stereo not drawn),77.7,-,-,-,-,92.1
O=c1[nH]c2c(c3c1CCCC3)CCCC2,-,-,-,-,-,-
Cc1ccc2[nH]c(=O)c(CNC(C)C)cc2c1,-,-,-,-,-,-
O=[N+]([O-])c1cc(-c2nnc(C34CC5CC(CC(C5)C3)C4)o2)cc([N+](=O)[O-])c1,-,47.0,-,-,-,-
Cc1c(C(=O)O)oc2ccc(S(=O)(=O)NCc3ccc4c(c3)OCO4)cc12,-,-,-,-,-,-
COc1cc(NC(=O)C2CCCN(S(=O)(=O)c3cccc4nsnc34)C2)cc(OC)c1 (stereo not drawn),-,-,-,-,-,63

# Bioassay records (PubChem BioAssay)
